In ChEMBL document CHEMBL3988442, “University of Dundee, Small-Polar-MMV Screening Library” (2021) one finds PXC50 and Percent Effect data, which are given here for three compounds.

For part of these data: Potency and affinity values are given separately.

The target in test [1] is T1, Methionyl-tRNA synthetase, putative (Leishmania donovani (strain BPK282A1)) (UniProt E9BF75).
T1 sequence (whole entry): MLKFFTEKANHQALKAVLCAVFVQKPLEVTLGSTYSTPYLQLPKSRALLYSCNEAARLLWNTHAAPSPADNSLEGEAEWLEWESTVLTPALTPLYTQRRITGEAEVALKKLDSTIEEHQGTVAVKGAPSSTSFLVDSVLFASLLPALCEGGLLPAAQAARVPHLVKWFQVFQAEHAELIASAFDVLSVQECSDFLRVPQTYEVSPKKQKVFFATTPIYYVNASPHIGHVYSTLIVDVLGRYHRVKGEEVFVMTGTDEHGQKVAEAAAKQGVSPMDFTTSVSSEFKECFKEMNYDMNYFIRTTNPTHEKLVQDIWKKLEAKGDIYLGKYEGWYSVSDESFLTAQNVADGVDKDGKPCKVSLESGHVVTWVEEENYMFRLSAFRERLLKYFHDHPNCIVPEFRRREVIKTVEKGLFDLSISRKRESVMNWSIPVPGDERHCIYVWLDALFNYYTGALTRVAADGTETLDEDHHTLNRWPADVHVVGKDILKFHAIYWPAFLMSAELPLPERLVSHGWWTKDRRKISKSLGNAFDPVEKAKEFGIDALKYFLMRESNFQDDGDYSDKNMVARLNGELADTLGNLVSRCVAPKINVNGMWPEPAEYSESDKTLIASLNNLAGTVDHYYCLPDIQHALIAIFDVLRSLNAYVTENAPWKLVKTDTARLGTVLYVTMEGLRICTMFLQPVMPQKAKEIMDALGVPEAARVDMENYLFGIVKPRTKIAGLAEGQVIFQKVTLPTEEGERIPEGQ
As to the kind of experiment: Leishmania donovani Methionine tRNA synthetase (LdMetRS):v7. Dose response assay. The class given is functional. Details: conc 80 nM, time 150 minutes.

The target in test [2] is Protein translocase subunit SecA (Escherichia coli (strain K12)) (UniProt P10408). As to the kind of experiment: Assay to Identify E. coli SecA ATPase Inhibitors. The class given is functional. Set-up: scale not given: direction of the effect not stated beside the values. To be noted: 30 µM.
Test [3] deals with T2, Ubiquitin-activating enzyme e1, putative (Leishmania donovani (strain BPK282A1)) (UniProt E9BSI1).
T2 sequence (whole entry): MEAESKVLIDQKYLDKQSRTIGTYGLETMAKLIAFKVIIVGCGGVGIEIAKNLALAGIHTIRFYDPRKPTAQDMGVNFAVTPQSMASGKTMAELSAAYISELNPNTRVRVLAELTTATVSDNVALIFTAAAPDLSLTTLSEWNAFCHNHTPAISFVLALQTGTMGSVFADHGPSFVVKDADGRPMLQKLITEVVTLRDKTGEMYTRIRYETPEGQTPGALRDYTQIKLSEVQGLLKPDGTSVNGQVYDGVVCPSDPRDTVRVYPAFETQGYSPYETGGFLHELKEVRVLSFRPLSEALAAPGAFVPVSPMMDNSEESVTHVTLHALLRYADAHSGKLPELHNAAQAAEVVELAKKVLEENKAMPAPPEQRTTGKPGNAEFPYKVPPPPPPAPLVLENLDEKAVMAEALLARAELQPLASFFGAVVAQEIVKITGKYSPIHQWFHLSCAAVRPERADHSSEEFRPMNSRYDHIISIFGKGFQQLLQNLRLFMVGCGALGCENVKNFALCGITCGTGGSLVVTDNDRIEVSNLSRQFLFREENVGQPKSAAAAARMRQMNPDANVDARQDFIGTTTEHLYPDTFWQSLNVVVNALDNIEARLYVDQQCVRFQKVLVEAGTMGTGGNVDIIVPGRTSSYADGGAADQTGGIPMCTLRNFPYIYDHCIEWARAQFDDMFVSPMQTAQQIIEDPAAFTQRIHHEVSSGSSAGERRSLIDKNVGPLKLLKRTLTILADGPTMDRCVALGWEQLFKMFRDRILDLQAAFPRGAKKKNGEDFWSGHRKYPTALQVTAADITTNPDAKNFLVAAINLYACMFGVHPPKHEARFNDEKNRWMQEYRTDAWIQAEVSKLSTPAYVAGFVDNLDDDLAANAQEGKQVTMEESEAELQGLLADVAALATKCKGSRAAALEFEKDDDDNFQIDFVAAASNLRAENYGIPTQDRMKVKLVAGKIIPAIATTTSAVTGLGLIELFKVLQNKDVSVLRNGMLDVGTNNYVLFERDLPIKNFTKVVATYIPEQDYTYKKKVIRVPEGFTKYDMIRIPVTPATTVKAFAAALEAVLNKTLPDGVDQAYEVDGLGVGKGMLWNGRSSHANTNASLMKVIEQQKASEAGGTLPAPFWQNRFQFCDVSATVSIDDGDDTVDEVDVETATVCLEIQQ
Description: Leishmania donovani Ubiquitin Activating Enzyme (LdE1). The class given is functional. Details: scale not given: direction of the effect not stated beside the values. To be noted: 30 µM.

In test [4] the target is Sialic acid-binding Ig-like lectin 9 (Homo sapiens) (UniProt Q9Y336). Description: Hs-Siglec9 ALPHAscreen SOP 20170721. Set-up: scale not given: direction of the effect not stated beside the values. To be noted: 10 µM.
The test system of a further test is Trypanosoma cruzi. Description: Trypanosoma cruzi phosphomannomutase and mannose-1-phosphate guanylyltransferase assay. The class given is functional. Details: scale not given: direction of the effect not stated beside the values. To be noted: 10 µM.
Test [5] has as its target T3, Arginase-2, mitochondrial (Homo sapiens) (UniProt P78540).
T3 sequence (whole entry): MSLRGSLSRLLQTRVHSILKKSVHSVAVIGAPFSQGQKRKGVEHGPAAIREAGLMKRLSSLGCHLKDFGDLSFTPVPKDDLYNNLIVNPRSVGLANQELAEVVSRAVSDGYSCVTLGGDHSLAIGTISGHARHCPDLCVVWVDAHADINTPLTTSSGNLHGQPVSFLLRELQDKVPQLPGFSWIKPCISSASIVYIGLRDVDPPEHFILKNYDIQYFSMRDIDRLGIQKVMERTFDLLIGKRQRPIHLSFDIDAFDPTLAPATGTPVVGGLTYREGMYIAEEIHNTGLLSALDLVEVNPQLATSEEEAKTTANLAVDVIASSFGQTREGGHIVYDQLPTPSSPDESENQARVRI
Description: in vitro enzyme assay to detect the production of urea directly proportional to the activity of Arginase II. Details: scale not given: in the data most compounds retested in dose-response had high values. To be noted: 33.3 µM. The class given is functional.

Test [6] has as its target T4, Proteasome subunit beta (Trypanosoma cruzi) (UniProt O96673).
T4 sequence (whole entry): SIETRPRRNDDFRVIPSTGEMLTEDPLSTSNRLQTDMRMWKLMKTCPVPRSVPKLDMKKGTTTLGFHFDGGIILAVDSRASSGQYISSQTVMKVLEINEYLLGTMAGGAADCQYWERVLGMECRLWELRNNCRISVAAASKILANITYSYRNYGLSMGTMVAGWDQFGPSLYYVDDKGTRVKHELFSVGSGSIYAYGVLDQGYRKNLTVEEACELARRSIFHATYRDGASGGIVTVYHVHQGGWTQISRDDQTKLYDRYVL
As to the kind of experiment: Trypanosoma cruzi proteasome chymotrypsin-like activity (TcProtChymo) assay. Set-up: scale not given: in the data most compounds retested in dose-response had high values. Format: functional. To be noted: 9.37 µM.

The species named for another test is Homo sapiens. Description: To identify inhibition of the IFN signalling (Jak-Stat) pathway via expression of an eGFP reporter gene under the control of an IFN-stimulated response element (ISRE) containing MxA promoter. Format: functional. Set-up: scale not given: direction of the effect not stated beside the values. To be noted: 30 µM. On the technique in general: Reporter assays use an easily measured gene product as a stand-in for the process of interest.

The target of test [7] is T5, Tyrosyl-tRNA synthetase, putative (Trypanosoma cruzi (strain CL Brener)) (UniProt Q4DSP6).
T5 sequence (whole entry): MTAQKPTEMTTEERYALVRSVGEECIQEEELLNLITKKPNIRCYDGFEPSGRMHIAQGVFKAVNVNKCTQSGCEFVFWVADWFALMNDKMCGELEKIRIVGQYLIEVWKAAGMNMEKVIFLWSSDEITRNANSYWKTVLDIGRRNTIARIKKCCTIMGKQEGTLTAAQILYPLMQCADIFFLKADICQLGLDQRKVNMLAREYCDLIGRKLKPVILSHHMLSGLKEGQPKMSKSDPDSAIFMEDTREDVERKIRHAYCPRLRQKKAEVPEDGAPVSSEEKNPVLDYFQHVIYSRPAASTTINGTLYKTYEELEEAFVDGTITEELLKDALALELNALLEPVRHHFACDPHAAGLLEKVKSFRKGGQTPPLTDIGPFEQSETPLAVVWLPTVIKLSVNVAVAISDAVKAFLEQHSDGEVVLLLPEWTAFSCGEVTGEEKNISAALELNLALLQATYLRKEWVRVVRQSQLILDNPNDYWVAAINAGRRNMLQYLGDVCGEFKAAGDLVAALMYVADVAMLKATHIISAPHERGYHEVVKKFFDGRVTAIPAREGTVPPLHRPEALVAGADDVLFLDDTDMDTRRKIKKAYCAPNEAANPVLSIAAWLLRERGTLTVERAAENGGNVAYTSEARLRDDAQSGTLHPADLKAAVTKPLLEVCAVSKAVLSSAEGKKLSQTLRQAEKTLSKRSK
Description: Trypanosoma cruzi tyrosyl tRNA synthetase (TcYRS) _High Tyrosine SOP. Format: functional. Set-up: scale not given: in the data most compounds retested in dose-response had high values. To be noted: 30 µM.

The target in test [8] is T5, Tyrosyl-tRNA synthetase, putative (Trypanosoma cruzi (strain CL Brener)). As to the kind of experiment: Trypanosoma cruzi tyrosyl tRNA synthetase (TcYRS) SOP. The class given is functional. Details: scale not given: direction of the effect not stated beside the values. To be noted: 30 µM.
For test [9], the target named is Chromo domain-containing protein 1 (Saccharomyces cerevisiae (strain ATCC 204508 / S288c) (Baker's yeast)) (UniProt P32657). As to the kind of experiment: ScCHD-1 Enzyme Inhibition Assay. Format: functional. Set-up: scale not given: in the data most compounds retested in dose-response had high values. To be noted: 30 µM.
Sequence of Chromo domain-containing protein 1 (Saccharomyces cerevisiae (strain ATCC 204508 / S288c) (Baker's yeast)) (P32657 whole entry, the tested form may be a part): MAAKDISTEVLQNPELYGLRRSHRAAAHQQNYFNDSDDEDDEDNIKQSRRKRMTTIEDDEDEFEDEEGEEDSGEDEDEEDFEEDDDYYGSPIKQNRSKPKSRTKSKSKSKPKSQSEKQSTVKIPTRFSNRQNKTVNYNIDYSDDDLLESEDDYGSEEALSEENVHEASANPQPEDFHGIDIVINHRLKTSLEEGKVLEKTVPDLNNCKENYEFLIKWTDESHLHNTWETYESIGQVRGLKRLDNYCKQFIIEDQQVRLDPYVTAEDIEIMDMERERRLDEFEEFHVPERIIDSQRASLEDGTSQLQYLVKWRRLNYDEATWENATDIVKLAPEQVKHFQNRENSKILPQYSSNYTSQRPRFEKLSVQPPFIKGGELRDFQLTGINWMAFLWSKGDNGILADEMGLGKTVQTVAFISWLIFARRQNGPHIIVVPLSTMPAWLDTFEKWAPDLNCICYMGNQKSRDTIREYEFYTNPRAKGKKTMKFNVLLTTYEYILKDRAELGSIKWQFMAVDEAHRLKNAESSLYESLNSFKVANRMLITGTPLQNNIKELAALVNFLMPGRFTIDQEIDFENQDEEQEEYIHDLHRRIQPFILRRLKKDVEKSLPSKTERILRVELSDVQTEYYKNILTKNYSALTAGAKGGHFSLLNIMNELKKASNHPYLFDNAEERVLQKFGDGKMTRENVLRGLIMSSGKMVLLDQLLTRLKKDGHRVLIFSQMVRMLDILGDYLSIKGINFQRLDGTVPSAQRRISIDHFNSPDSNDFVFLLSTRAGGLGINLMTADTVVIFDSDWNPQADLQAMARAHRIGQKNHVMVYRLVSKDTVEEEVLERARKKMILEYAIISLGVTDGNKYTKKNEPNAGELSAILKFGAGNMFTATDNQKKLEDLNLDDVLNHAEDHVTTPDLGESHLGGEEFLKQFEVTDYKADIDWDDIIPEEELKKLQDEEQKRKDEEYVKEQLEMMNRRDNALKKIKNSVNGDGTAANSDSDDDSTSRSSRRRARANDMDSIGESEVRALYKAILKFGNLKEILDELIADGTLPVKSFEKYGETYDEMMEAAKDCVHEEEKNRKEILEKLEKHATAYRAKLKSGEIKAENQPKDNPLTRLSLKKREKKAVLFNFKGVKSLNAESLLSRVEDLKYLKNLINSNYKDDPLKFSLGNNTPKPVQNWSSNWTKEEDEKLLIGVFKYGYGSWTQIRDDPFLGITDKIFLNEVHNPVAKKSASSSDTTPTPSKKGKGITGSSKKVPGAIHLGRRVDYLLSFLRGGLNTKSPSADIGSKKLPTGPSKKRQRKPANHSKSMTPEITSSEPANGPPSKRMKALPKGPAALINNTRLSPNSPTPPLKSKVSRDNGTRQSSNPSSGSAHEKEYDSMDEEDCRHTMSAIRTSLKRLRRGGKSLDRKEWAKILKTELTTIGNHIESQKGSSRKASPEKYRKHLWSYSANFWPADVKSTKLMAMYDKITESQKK

Sequence of Protein translocase subunit SecA (Escherichia coli (strain K12)) (P10408 whole entry): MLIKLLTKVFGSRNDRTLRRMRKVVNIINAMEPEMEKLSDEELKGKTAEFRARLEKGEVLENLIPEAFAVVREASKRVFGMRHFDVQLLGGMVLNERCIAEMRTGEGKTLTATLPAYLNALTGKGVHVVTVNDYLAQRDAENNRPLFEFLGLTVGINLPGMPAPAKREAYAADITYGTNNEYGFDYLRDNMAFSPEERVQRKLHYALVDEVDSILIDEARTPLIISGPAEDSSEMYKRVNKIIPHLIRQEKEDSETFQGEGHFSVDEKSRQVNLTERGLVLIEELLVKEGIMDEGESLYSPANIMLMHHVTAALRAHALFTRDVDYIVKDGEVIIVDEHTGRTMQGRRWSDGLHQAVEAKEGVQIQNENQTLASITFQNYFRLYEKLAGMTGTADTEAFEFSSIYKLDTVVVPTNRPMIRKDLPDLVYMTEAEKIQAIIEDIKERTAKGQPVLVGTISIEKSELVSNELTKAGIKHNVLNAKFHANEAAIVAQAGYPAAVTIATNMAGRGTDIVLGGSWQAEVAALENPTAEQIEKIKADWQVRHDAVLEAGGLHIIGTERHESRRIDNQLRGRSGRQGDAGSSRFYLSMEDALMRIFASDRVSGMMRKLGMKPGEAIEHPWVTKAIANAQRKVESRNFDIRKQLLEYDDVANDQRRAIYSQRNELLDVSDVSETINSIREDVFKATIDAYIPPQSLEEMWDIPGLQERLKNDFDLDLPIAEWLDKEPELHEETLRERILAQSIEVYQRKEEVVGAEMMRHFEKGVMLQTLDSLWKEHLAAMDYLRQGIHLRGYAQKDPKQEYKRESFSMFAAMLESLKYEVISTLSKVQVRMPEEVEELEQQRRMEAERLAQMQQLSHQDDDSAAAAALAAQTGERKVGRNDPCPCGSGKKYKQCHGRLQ
Sequence of Sialic acid-binding Ig-like lectin 9 (Homo sapiens) (Q9Y336 whole entry): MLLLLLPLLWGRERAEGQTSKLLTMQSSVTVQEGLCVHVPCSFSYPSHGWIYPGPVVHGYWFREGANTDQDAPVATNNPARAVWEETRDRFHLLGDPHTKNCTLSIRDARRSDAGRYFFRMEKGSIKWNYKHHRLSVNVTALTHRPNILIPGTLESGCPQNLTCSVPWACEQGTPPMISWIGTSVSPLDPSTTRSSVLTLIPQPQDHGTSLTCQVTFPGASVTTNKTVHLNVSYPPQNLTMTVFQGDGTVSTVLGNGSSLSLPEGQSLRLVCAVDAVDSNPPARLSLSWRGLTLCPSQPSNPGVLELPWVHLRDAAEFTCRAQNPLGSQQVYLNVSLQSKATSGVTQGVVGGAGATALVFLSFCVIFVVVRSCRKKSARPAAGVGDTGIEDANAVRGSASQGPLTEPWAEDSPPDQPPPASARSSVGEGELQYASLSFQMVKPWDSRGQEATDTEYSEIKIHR

On to `COc1ccc(OC)c(C2CCN(c3ccc4cc[nH]c4n3)C2)c1` (configuration not stated), for which the PXC50 in test [1] (BOTTOM 1.480634741, HILLSLOPE 1.299916262, MAX_EFFECT 56.52173913, TOP 100.0) was 4.07; in [1] (BOTTOM -1.247583822, HILLSLOPE 1.089672094, MAX_EFFECT 58.06451613, TOP 100.0), 4.11; in [1] (BOTTOM -8.715782986, HILLSLOPE 1.383269592, MAX_EFFECT 51.81518152, TOP 100.0), 4.09; in test [1] (MAX_EFFECT 37.4800638), less than 4; in [1] (MAX_EFFECT 42.80230326) it was less than 4.
As to `Cn1cccc1C1CCCCCN1C(=O)c1ccc(NC2CC2)nc1` (configuration not stated), the PXC50 in test [1] (BOTTOM 0.111908338, HILLSLOPE 1.39754326, MAX_EFFECT 51.12651646, TOP 100.0) is 4.03; in test [1] (BOTTOM 4.752718183, HILLSLOPE 1.435645002, MAX_EFFECT 69.44444444, TOP 100.0), 4.25; in test [1] (BOTTOM 4.940186034, HILLSLOPE 1.180279811, MAX_EFFECT 63.75838926, TOP 100.0) it was 4.18; in test [1] (MAX_EFFECT 37.16108453), less than 4; in test [1] (MAX_EFFECT 39.73128599) it was less than 4.
Take `CC(=O)N1CCN(c2ccc3ccc(C(=O)NC4CCCC4)cn23)CC1`: the PXC50 stood at 4.68 in test [1] (BOTTOM 0.0163, HILLSLOPE 3.098457383, MAX_EFFECT 65.01650165, TOP 63.35125002); 4.54 in test [1] (BOTTOM 1.065846223, HILLSLOPE 1.103958369, MAX_EFFECT 61.67400881, TOP 100.0); 4.96 in test [1] (BOTTOM 3.194533203, HILLSLOPE 3.014598033, MAX_EFFECT 67.98418972, TOP 64.53848237); 4.79 in test [1] (BOTTOM 4.030962781, HILLSLOPE 1.885788534, MAX_EFFECT 71.11111111, TOP 74.41524471); 4.36 in test [1] (BOTTOM 4.940042643, HILLSLOPE 1.835166553, MAX_EFFECT 81.72043011, TOP 100.0); 4.56 in test [1] (BOTTOM 5.527382632, HILLSLOPE 1.355052942, MAX_EFFECT 67.14876033, TOP 100.0). The PXC50 in test [1] (BOTTOM 8.593441039, HILLSLOPE 3.55536171, MAX_EFFECT 67.39130435, TOP 63.3453536) was determined as 4.8. Further, the Percent Effect in [2] is -2.65%; in [3] it was 14.3%; in test [4] it was 3.54%; in the test with Trypanosoma cruzi, -0.563%; in test [5], 1.37%; in test [6] it was 12.4%. In addition, the Percent Effect is 8.76% in the test listed under Homo sapiens, 31.9% in [7], 15% in [8] and -4.27% in test [9].
